Source: PubChem BioAssay
Values without a mark were called inactive. The source made the active and inactive calls.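 Rule for the calls: active = inhibition above the hit cutoff set in the earlier primary screen (cut at about 27% in these data); inactive = the rest.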

These compounds were tested against Protein phosphatase methylesterase 1 (Homo sapiens) (UniProt Q9Y570) (assay: PME-1 inhibitor activity retest, confirmation, biochemical, fluorescence polarization, FP-Rh probe, triplicate (AID 2171;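 note: 0% = enzyme with DMSO and 100% = wells lacking PME-1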)). Settings: recombinant PME-1, FP-Rh probe fluorescence polarization; at 5.9 µM; hits give high values.
Chain of Protein phosphatase methylesterase 1 (Homo sapiens) (Q9Y570 whole entry, looked up): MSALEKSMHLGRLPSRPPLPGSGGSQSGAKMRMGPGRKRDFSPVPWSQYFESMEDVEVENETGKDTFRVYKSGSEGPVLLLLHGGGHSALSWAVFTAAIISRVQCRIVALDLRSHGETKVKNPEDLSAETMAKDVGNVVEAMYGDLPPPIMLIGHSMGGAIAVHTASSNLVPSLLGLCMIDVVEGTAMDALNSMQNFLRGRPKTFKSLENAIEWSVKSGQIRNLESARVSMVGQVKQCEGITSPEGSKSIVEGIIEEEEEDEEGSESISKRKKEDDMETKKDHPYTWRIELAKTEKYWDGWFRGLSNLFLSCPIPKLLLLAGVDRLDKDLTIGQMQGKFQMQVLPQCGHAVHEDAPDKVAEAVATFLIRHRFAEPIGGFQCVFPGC

SMILES | inhibition
Cc1cc(N/N=C/c2ccc(O)c(C)c2O)nc(-c2ccccc2O)n1 | 27.9% (active)
Cc1ncc(CO)c(/C=N/NC(=S)Nc2ccc(Cl)c(Cl)c2)c1O | 6.06%
COc1cc(/C=N/NC(=O)[C@H](Cc2c[nH]c3ccccc23)NC(=O)OCC(C)C)cc([N+](=O)[O-])c1O | 35.9% (active)
Oc1c(Br)cc(Br)cc1CNc1cnc2ccccc2c1 | 34.8% (active)
COc1cc(/C=N/NC(=O)c2cc3c(ccc4ccccc43)o2)cc(OC)c1O | 29% (active)
C=CCCC(=O)Nc1nc(C)c(-c2csc(Nc3ccc(Cl)cc3)n2)s1 | 48.2% (active)
Nc1c(C(=O)Nc2ccccc2)sc2nc(-c3ccco3)ccc12 | 59.5% (active)
COc1cc2cc3c(N)c(C(=O)NCc4ccco4)sc3nc2cc1OC | 110% (active)
O=C1c2c(O)cccc2Cc2cccc(O)c21 | 23.4%
COc1cc(NC(=O)c2cc3ccccc3cc2O)c(OC)cc1Cl | 9.45%
Cc1ccc(/C=N/Nc2ccnc3cc(Cl)ccc23)c(C)c1 | 53.3% (active)
N#Cc1ccccc1Cn1c(=O)n(-c2ccc(CC(=O)NCc3ccco3)cc2)c(=O)c2sccc21 | 38.4% (active)
Cc1cccc2cc(C#N)c(SCC#N)nc12 | 3.95%
O=C(NC(C(=O)N/N=C/c1cc([N+](=O)[O-])ccc1O)c1n[nH]c(=O)c2ccccc12)c1ccccc1 (stereo not given) | 58.3% (active)
Cc1[nH]c2ccccc2c1CCNC(=O)c1ccc2c(c1[N+](=O)[O-])C(=O)c1ccccc1C2=O | 30.9% (active)
O=c1ccc2ccc(Oc3ccc([N+](=O)[O-])cc3[N+](=O)[O-])cc2o1 | 25.6%
O=C(c1sc2ccccc2c1Cl)N1CCN(c2ncccn2)CC1 | 24.4%
Cn1c(=O)c(Nc2ccc(O)cc2)c2c3c(cccc31)C(=O)c1ccccc1-2 | 36% (active)
O=c1[nH]c(C2CCCN(S(=O)(=O)c3ccccc3)C2)nc2c1nnn2Cc1ccccc1 (stereo not given) | 22.6%
Cc1[nH]c2c(C(=O)N3CCCC(CCC(=O)NCc4ccccc4F)C3)cccc2c1C (stereo not given) | 39.7% (active)

SMILES | inhibition
COc1ccc(OC)c(N2C(=O)CC(Cc3ccc(C)cc3)C2=O)c1 (stereo not given) | 0.52%
Cc1cccc(NC(=O)CN2C(=O)S/C(=C\c3ccc(O)c([N+](=O)[O-])c3)C2=O)c1 | 24.7%
CCn1c(CSc2nnc(-c3cccnc3)n2-c2ccccc2C)nc2cc(C(=O)O)ccc21 | 82% (active)
CCN(CC)S(=O)(=O)c1cc(NC(=O)C(C)N2CCN(c3ccccn3)CC2)ccc1C (stereo not given) | 18.6%
Cc1ccc(NS(=O)(=O)c2cccc(C(=O)N3CCN(c4ncccn4)CC3)c2)cc1 | 9.07%
COc1ccc2[nH]c(=O)c(-c3noc(-c4ccccc4)n3)cc2c1 | 28.2% (active)
O=C(c1ccc2c(c1)OCO2)N1CCCC(c2ccccc2)C1 (stereo not given) | 22%
Nc1c(C(=O)Nc2ccc(F)cc2)sc2nc(-c3ccco3)ccc12 | 49.6% (active)
COCCN=c1scc(-c2cc(OC)c(OC)c(OC)c2)n1/N=C/c1c(C)[nH]c2ccccc12 | 18.7%
Cc1ccc(C(=O)COC(=O)c2cccc(NC(=O)c3ccc([N+](=O)[O-])cc3[N+](=O)[O-])c2)cc1 | -3.98%
COc1ccccc1NS(=O)(=O)c1cccc(-n2c(O)c(C=Nc3ccccc3C(=O)O)c3ccccc3c2=O)c1 | 85.7% (active)
Oc1ccc(/C=C/c2ccc3cccc(O)c3n2)cc1Br | 23.9%
O=C(Nc1ccc(-c2csc(Nc3ccc(Cl)cc3)n2)cc1)c1cccc(C(F)(F)F)c1 | -1.3%
CCOC(=O)C1=C(C)Nc2ccccc2N/C1=N\S(=O)(=O)c1cccc(Cl)c1 | 18.7%
CCNc1ccc2noc3c2c1C(=O)c1ccccc1-3 | 87.6% (active)
O=C1[C@@H]2Cc3c([nH]c4ccccc34)C(c3ccccc3)N2C(=O)CN1C1CC1 (stereo not given in full) | 5.42%
CCCCN(C)C1=CC2=CC(=C(C#N)C#N)CCC2CC1 (stereo not given) | -13%
C/C(=N/Nc1nc(-c2ccccc2F)nc2ccccc12)c1ccccc1O | 3.91%
O=C(O)CCNc1ccc(NCCC(=O)O)c2c1C(=O)c1ccccc1C2=O | 16.7%
CCCCC(=O)NC(c1ccccc1Cl)c1c(O)ccc2ccccc12 (stereo not given) | 32.1% (active)
